Reference: PubChem BioAssay (NCATS)
Records with an inconclusive call do not appear. A number with no mark means an inactive call. Calls come from the whole dose curve; as a rule, active = well fitted cell-killing curve with a large enough effect; inconclusive = small, poorly fitted or top-dose-only effect, or effect the other way; inactive = flat fitted curve, though single readings scatter.

system: Tov112D; assay: Primary qHTS to identify gynecologic anti-cancer compounds using libraries of approved drugs and bioactive compounds (AID 1345084); settings: Gynecologic cancer cell panel viability, ATPlite luminescence, 48 h; series mostly up to 57.5 µM; activity change, negative = cytotoxicity: at the top concentration; note: nearly all actives have a fitted effect of over 55% in size
Method in brief: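 48 h compound exposure at 37 C, 5% CO2; five-point qHTS. ATPlite luminescence readout of cell ATP.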
% is set by controls: 0 for no effect and ±100 for the full control effect.

Going from `CC(c1ncncc1F)C(O)(Cn1cncn1)c1ccc(F)cc1F` (centres undefined) to `CCNCc1nc2c(N)nc3ccccc3c2n1CC(C)(C)O`, the “activity change, negative = cytotoxicity” value falls from 5.46% to 0.165%.

First: CC(C)(C)c1ccc(S(=O)(=O)Nc2ccc(Cl)cc2C(=O)c2cc[n+]([O-])cc2)cc1
Second: COc1cc2c3c(cc4ccccc4c3c1O)NC2=O
The “activity change, negative = cytotoxicity” value of the first is higher: 9.86% for the first, 8.49% for the second.

`CC12CCC3c4ccc(O)cc4CCC3C1CC(OC1OC(C(=O)O)C(O)C(O)C1O)C2O` (centres undefined) was tested, and the “activity change, negative = cytotoxicity” value was 8.18%.

Compared with `O=C(OC[C@H]1O[C@H](O[C@]2(CO)O[C@H](CO)[C@@H](O)[C@@H]2O)[C@H](O)[C@@H](O)[C@@H]1O)c1ccccc1`, `OC[C@H]1O[C@@H](OCCc2ccccc2)[C@H](O[C@@H]2OC[C@](O)(CO)[C@H]2O)[C@@H](O)[C@@H]1O` is lower in “activity change, negative = cytotoxicity” value: 7.67% [at 25.3 µM] for the first, 0.575% [at 25.3 µM] for the second.

`COc1cc(C2Oc3c(OC)cc(CCCO)cc3C2CO)ccc1O[C@H]1O[C@H](C)[C@@H](O)[C@H](O)[C@@H]1O` (some centres undefined) was tested, and the “activity change, negative = cytotoxicity” value was -6.84% [at 25.3 µM].

In the case of `CC(CO)C1CCC2(C)CC3C(CO)CC(O)C3C(C)(O)C/C=C/12` (centres undefined), the “activity change, negative = cytotoxicity” value was 1.52% [at 38.5 µM].
